The values below come from PubChem BioAssay (EPA / NIEHS).

Each structure is given as a SMILES string. Several values for one entry are separate records, joined by “and”; a condition that tells them apart may be missing. Equal values may be shown once. Inconclusive results are not listed. More than one record can exist for a structure, and the calls need not agree. Activity calls are given as the source filed them. Rule for the calls, unless noted: active = hit-call score of the fitted dose curve at least 0.9, where 1 is the maximum; inactive = score below 0.9.

As usually defined, the AC50 is the concentration giving half of the maximal activity seen.

Assay [1] can be described thus: ATG_NFI_CIS: Attagene CIS-FACTORIAL HepG2 Assay for human Nuclear Factor I (NFI) (AID 2282989). As to conditions: HepG2 cis-regulatory reporter, NFI response element transcription; actives raise or lower the signal. The method in brief: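 Multiplexed cis-reporter system in human HepG2 cells reports native TF activity as reporter mRNA induction 24 h post-dose. Fragments labelled with 6-FAM, HpaI-digested and resolved by capillary electrophoresis; activity fitted both directions versus DMSO.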

Assay [2] deals with Myc proto-oncogene protein (Homo sapiens) (UniProt P01106). The experiment in a line: ATG_Myc_CIS: Attagene CIS-FACTORIAL HepG2 Assay for human Myelocytomatosis (Myc) Proto-Oncogene Transcription Factor (AID 2282990). The following applies: HepG2, Attagene cis-reporter transcription factor activity; actives raise or lower the signal. The method in brief:
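After 24 h chemical treatment of HepG2 cells carrying multiplexed cis-regulated reporter constructs, reporter transcripts quantified by RT-PCR and capillary electrophoresis of fluorescent fragments. Gain or loss fitted against DMSO baseline.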

Assay [3] in a line: ATG_NF_kB_CIS: Attagene CIS-FACTORIAL HepG2 Assay for human Nuclear Factor Kappa B (NF-kB) (AID 2282991). The following applies: HepG2 Attagene cis-factorial NF-kB reporter mRNA; actives raise or lower the signal. The method in brief: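 HepG2 cells transfected with cis-promoter-driven reporter units, so endogenous transcription factor activity is measured. Reporter mRNA quantified 24 h after dosing by RT-PCR and capillary electrophoresis, with bidirectional fitting against DMSO.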

Assay [4] in a line: ATG_NRF2_ARE_CIS: Attagene CIS-FACTORIAL HepG2 Assay for human Nuclear Factor Erythroid 2 Related Factor 2 (NFR2) response to Antioxidant Response Elements (ARE) (AID 2282992).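 For AC50: reporter mRNA level measured by RT-PCR and capillary electrophoresis fluorescence.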 The following applies: HepG2 Attagene ARE/NRF2 reporter, transcription factor activity; actives raise or lower the signal. The essentials: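 Cis-factorial assay: transfected HepG2 reporter library, 24 h dosing, mRNA readout via RT-PCR/CE; DMSO-referenced bidirectional analysis.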

A short description of assay [5]: ATG_Oct_MLP_CIS: Attagene CIS-FACTORIAL HepG2 Assay for human Octamer-Binding Transcription Factor (Oct) (AID 2282993). As to conditions: HepG2 Attagene cis-factorial Oct reporter, mRNA; actives raise or lower the signal. The essentials: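 After 24 h compound exposure, transfected HepG2 cells were lysed for total RNA; reporter-specific cDNA was PCR-amplified, fluorescently labelled and sized by capillary electrophoresis. Bidirectional curve fitting used DMSO as baseline.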

Assay [6] deals with Cellular tumor antigen p53 (Homo sapiens) (UniProt P04637). Put plainly: ATG_p53_CIS: Attagene CIS-FACTORIAL HepG2 Assay for human p53 Transcription Factor (AID 2282994). The following applies: HepG2 p53 cis-element reporter, Attagene mRNA; actives raise or lower the signal. The method in brief:
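Using HepG2 hepatoma cells carrying cis-acting multiplexed reporters, mRNA induction is detected after a 24 h exposure. Gain- and loss-of-signal responses are fitted relative to DMSO-treated cells.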

Assay [7] in a line: BSK_3C_TissueFactor: BioMAP Diversity Plus: 3C Assay for Tissue Factor Biomarker Activity (AID 2282997). The following applies: BioMAP 3C HUVEC, tissue factor biomarker readout; actives raise or lower the signal. The essentials: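 Primary human umbilical vein endothelial cells in the 3C system were exposed to test chemical for 24 h, then Tissue Factor measured by ELISA. Activity was fitted bidirectionally against DMSO as negative control and baseline.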

A short description of assay [8]: BSK_3C_uPAR: BioMAP Diversity Plus: 3C Assay for Urokinase-type plasminogen activator receptor (uPAR) Biomarker Activity (AID 2282998). As to conditions: BioMAP 3C HUVEC, uPAR biomarker ELISA; actives raise or lower the signal. The essentials:
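Values derive from bidirectional curve fitting relative to DMSO, which served as baseline of activity. uPAR was measured by ELISA in human umbilical vein endothelial primary cultures 24 h after compound addition.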

The nature of assay [9]: BSK_3C_VCAM1: BioMAP Diversity Plus: 3C Assay for Vascular cell adhesion molecule 1 (VCAM1) Biomarker Activity (AID 2282999). As to conditions: BioMAP 3C HUVEC, VCAM1 ELISA, cytokine-stimulated; actives raise or lower the signal. The essentials: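 Endothelial cells from human umbilical vein are treated with test chemical. At 24 h, VCAM-1 is measured by ELISA, and responses in either direction are fitted relative to DMSO.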
For orientation: In an ELISA, binding on a coated surface is turned into a signal by an enzyme label.

Assay [10] in a line: BSK_4H_Eotaxin3: BioMAP Diversity Plus: 4H Assay for Eotaxin 3 Biomarker Activity (AID 2283000).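 For outcome: CCL26 protein level quantified by ELISA in parallel with SRB cytotoxicity check.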 The following applies: primary human endothelial cells (HUVEC); actives raise or lower the signal. The essentials: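 HUVEC, 24 h post-dose, ELISA for Eotaxin-3/CCL26. Gain or loss of signal fitted bidirectionally vs DMSO baseline.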
Assay [11] concerns the target human Peroxisome Proliferator-activated Receptor alpha (PPARa), PPARA (gene 5465) (UniProt Q07869). The experiment in a line: ATG_PPARa_TRANS: Attagene TRANS-FACTORIAL HepG2 Assay for human Peroxisome Proliferator-activated Receptor alpha (PPARa) (AID 2283001; active = hit-call score of the fitted dose curve at least 0.9, where 1 is the maximum). The essentials: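 Reporter transcripts from GAL4-UAS units in transfected HepG2 were quantified 24 h after dosing. Detection used reverse transcription, PCR, fluorescent primer extension and capillary electrophoresis, with DMSO as baseline.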

Assay [12] addresses human Peroxisome Proliferator-activated Receptor delta (PPARd), PPARD (gene 5467) (UniProt Q03181). The experiment in a line: ATG_PPARd_TRANS: Attagene TRANS-FACTORIAL HepG2 Assay for human Peroxisome Proliferator-activated Receptor delta (PPARd) (AID 2283002; active = hit-call score of the fitted dose curve at least 0.9, where 1 is the maximum). The essentials: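 Read-out is induced reporter mRNA, quantified by RT-PCR with fluorescent labelling and capillary electrophoresis after 24 h dosing. Cells are HepG2 transiently carrying multiple GAL4-UAS reporter units driven by exogenous NR-GAL4 chimeras; DMSO serves as baseline.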

Read-out in assay [13]: Intercellular Adhesion Molecule 1 (ICAM1), ICAM1 (gene 3383)
Put plainly: BSK_3C_ICAM1: BioMAP Diversity Plus: 3C Assay for Intercellular Adhesion Molecule 1 (ICAM1) Biomarker Activity (AID 2283003). The following applies: primary human endothelial cells (HUVEC); actives raise or lower the signal. The method in brief:
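Human vascular endothelial primary cells, 3C conditions, 24 h treatment. ICAM-1 by ELISA.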

The target in assay [14] is human Retinoic Acid Receptor beta (RARb), RARB (gene 5915) (UniProt P10826). The experiment in a line: ATG_RARb_TRANS: Attagene TRANS-FACTORIAL HepG2 Assay for human Retinoic Acid Receptor beta (AID 2283004; active = hit-call score of the fitted dose curve at least 0.9, where 1 is the maximum). The method in brief: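 HepG2 cells transiently transfected with multiplexed GAL4-UAS reporter units expressing chimeric NR–Gal4 fusions; 24 h compound exposure. Reporter mRNA quantified by RT-PCR, 6-FAM labelling, HpaI digestion and capillary electrophoresis; gain-of-signal fitted against DMSO baseline.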

A short description of assay [15]: BSK_3C_Proliferation: Cell Proliferation Assessment in the BioMAP Diversity Plus: 3C Assay (AID 2283006).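 For AC50: potency may reflect either rise or fall in cell number versus DMSO.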 As to conditions: primary human endothelial cells (HUVEC). The essentials: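 Proliferation of human vascular endothelial primary cells after 48 h dosing, quantified as SRB-stained protein at 560 nm relative to DMSO.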
The target of assay [16] is Peroxisome proliferator-activated receptor gamma (Homo sapiens) (UniProt P37231). Put plainly: ATG_PPARg_TRANS: Attagene TRANS-FACTORIAL HepG2 Assay for human Peroxisome Proliferator-activated Receptor-gamma (PPARg) (AID 2283007; active = hit-call score of the fitted dose curve at least 0.9, where 1 is the maximum). The method in brief: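 HepG2 cells are transiently transfected with GAL4-UAS reporter units driven by chimeric NR-Gal4 fusions and dosed for 24 h. Reporter mRNA is quantified by RT-PCR, 6-FAM labelling, HpaI digestion and capillary electrophoresis. Induction is scored against DMSO.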

Assay [17] deals with Nuclear receptor subfamily 1 group I member 2 (Homo sapiens) (UniProt O75469). The experiment in a line: ATG_PXR_TRANS: Attagene TRANS-FACTORIAL HepG2 Assay for human Pregnane X Receptor (PXR) (AID 2283008; active = hit-call score of the fitted dose curve at least 0.9, where 1 is the maximum). The method in brief:
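Fluorescence intensity of FAM-labelled, HpaI-digested reporter amplicons, separated by capillary electrophoresis, quantifies induction. HepG2 cells with PXR-Gal4 trans-reporter system were exposed 24 h; DMSO defines baseline.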

Assay [18] has as its target human Retinoic Acid Receptor gamma (RARg), RARG (gene 5916) (UniProt P13631). Put plainly: ATG_RARg_TRANS: Attagene TRANS-FACTORIAL HepG2 Assay for human Retinoic Acid Receptor gamma (RARg) (AID 2283009; active = hit-call score of the fitted dose curve at least 0.9, where 1 is the maximum;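 for AC50: AC50 is for reporter induction above DMSO meaning RARg activation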). The method in brief: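 HepG2, RARg-GAL4 TRANS system, 24 h exposure; reporter mRNA by RT-PCR + CE fluorescence; increase over DMSO.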
In assay [19] the target is human RAR-related Orphan Receptor beta (RORb), RORB (gene 6096) (UniProt Q92753). The experiment in a line: ATG_RORb_TRANS: Attagene TRANS-FACTORIAL HepG2 Assay for human RAR-related Orphan Receptor beta (RORb) (AID 2283010; active = hit-call score of the fitted dose curve at least 0.9, where 1 is the maximum). The essentials: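 In this TRANS-format test, human HepG2 cells express chimeric NR-Gal4 fusion proteins driving GAL4-UAS reporters. After 24 h dosing, reporter transcripts are measured by fluorescent RT-PCR/capillary electrophoresis, with DMSO as negative control.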

In assay [20] the target is Retinoic acid receptor alpha (Homo sapiens) (UniProt P10276). Put plainly: ATG_RARa_TRANS: Attagene TRANS-FACTORIAL HepG2 Assay for human Retinoic Acid Receptor alpha (RARa) (AID 2283005; active = hit-call score of the fitted dose curve at least 0.9, where 1 is the maximum;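 for AC50: potency for increased reporter signal meaning RARa activation over DMSO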). The method in brief: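 Reporter transcripts, measured by RT-PCR with fluorescent labeling and capillary electrophoresis after 24 h dosing, reflect activity of an exogenous human RARa–GAL4 fusion in transiently transfected HepG2. Fitted for increase relative to DMSO.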
Retinoic acid receptor alpha (Homo sapiens), sequence (P10276 whole entry, looked up, the tested form may be a part): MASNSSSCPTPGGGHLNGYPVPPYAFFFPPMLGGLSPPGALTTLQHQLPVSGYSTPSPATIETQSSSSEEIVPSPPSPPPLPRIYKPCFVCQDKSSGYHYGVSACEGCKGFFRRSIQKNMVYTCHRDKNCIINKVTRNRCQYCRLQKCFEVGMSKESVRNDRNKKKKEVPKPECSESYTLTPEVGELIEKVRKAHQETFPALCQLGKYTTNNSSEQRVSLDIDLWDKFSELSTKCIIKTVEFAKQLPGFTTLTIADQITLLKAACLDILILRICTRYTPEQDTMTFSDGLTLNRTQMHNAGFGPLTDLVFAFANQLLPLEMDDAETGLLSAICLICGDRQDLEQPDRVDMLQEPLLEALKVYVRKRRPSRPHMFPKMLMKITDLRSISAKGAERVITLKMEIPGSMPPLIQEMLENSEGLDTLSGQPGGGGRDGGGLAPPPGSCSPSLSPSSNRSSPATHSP

Peroxisome proliferator-activated receptor gamma (Homo sapiens), sequence (P37231 whole entry, looked up, the tested form may be a part): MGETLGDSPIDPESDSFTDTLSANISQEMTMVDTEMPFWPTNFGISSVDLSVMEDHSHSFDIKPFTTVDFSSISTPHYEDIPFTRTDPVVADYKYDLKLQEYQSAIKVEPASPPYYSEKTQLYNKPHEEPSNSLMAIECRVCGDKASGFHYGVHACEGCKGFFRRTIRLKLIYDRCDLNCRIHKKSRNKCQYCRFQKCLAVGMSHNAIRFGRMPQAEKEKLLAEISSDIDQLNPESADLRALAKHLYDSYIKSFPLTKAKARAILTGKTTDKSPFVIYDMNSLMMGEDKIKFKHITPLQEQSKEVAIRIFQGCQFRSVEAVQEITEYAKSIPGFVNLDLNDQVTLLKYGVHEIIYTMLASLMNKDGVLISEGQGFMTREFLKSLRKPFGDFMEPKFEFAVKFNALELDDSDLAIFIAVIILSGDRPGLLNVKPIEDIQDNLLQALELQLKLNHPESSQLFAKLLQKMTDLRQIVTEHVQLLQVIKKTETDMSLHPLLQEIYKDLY
human RAR-related Orphan Receptor beta (RORb), RORB (gene 6096), sequence (Q92753 whole entry, looked up, the tested form may be a part): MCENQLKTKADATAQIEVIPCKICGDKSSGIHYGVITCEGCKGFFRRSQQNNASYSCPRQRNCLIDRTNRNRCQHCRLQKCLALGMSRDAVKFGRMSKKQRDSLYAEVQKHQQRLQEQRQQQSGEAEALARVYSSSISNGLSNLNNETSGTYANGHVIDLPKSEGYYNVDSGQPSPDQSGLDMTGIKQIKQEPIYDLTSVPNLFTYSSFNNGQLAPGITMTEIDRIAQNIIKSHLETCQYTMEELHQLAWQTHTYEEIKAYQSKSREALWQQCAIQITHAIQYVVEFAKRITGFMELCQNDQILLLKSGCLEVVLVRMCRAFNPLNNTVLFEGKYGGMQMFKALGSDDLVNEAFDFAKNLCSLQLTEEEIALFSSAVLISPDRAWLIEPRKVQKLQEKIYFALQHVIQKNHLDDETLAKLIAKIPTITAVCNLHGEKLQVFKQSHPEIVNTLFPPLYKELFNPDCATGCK
Myc proto-oncogene protein (Homo sapiens), sequence (P01106 whole entry, looked up, the tested form may be a part): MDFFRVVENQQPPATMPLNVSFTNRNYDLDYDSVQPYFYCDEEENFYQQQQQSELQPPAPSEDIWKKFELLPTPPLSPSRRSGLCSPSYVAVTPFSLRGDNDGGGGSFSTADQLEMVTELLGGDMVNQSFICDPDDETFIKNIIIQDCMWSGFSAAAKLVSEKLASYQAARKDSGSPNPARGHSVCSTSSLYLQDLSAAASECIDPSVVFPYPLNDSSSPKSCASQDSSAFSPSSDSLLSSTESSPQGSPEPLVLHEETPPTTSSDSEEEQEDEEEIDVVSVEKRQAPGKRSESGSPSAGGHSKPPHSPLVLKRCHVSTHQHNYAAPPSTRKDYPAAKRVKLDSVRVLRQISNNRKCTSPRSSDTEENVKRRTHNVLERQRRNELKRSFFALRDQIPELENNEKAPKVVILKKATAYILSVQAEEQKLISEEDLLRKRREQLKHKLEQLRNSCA
human Peroxisome Proliferator-activated Receptor alpha (PPARa), PPARA (gene 5465), sequence (Q07869 whole entry, looked up, the tested form may be a part): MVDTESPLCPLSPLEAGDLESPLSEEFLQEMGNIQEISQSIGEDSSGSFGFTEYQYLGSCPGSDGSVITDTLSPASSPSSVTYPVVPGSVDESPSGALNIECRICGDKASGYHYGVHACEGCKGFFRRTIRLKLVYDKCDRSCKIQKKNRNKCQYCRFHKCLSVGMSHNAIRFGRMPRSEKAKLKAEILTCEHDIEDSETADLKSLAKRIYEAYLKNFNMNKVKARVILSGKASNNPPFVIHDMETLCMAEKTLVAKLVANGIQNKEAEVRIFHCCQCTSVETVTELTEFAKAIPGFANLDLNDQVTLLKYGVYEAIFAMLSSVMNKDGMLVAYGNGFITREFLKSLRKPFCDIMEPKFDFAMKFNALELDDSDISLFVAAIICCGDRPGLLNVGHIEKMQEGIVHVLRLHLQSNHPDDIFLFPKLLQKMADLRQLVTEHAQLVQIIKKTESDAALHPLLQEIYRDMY
human Retinoic Acid Receptor gamma (RARg), RARG (gene 5916), sequence (P13631 whole entry, looked up, the tested form may be a part): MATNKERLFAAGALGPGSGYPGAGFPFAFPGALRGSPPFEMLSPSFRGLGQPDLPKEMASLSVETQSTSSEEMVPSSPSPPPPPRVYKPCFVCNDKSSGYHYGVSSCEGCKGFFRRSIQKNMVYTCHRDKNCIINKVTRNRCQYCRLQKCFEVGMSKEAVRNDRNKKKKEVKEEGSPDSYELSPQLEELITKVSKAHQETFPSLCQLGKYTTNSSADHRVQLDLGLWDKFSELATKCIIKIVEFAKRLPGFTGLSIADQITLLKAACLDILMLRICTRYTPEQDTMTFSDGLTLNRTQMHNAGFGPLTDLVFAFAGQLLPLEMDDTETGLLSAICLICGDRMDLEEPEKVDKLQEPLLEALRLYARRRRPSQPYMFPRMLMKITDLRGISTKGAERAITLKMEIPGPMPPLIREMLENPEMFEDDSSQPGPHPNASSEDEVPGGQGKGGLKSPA
Cellular tumor antigen p53 (Homo sapiens), sequence (P04637 whole entry, looked up): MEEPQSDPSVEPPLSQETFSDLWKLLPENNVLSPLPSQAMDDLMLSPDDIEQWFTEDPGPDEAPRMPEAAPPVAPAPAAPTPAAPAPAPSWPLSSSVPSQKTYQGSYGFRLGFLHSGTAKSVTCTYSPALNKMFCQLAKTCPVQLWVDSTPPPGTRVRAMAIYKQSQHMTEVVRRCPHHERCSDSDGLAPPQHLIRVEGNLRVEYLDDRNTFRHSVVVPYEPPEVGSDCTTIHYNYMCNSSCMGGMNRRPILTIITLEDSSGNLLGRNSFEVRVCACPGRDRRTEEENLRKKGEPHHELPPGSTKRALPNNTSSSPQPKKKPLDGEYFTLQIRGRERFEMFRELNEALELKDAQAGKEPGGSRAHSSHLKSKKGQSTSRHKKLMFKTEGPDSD
human Peroxisome Proliferator-activated Receptor delta (PPARd), PPARD (gene 5467), sequence (Q03181 whole entry, looked up, the tested form may be a part): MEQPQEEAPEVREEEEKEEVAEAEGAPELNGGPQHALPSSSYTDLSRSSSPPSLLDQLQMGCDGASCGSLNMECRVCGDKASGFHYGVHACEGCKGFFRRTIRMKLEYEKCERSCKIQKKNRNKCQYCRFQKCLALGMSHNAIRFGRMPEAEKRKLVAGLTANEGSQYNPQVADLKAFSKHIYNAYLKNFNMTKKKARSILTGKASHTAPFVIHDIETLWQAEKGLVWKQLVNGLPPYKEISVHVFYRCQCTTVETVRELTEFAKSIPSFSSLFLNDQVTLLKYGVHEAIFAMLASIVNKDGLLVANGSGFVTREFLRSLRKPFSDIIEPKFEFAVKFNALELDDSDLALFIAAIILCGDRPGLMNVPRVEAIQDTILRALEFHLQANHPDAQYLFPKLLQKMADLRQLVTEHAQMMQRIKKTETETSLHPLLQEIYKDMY
Nuclear receptor subfamily 1 group I member 2 (Homo sapiens), sequence (O75469 whole entry, looked up, the tested form may be a part): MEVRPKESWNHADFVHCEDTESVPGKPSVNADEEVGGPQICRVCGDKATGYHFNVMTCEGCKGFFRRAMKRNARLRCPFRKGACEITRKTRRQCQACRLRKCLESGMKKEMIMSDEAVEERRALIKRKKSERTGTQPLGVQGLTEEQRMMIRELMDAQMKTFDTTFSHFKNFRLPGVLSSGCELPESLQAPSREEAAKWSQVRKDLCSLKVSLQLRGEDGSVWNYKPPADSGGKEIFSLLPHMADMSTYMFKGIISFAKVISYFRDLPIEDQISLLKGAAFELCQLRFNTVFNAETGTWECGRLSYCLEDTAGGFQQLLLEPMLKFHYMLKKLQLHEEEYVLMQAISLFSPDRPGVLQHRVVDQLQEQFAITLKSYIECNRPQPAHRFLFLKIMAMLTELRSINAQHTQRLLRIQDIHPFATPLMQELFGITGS
human Retinoic Acid Receptor beta (RARb), RARB (gene 5915), sequence (P10826 whole entry, looked up, the tested form may be a part): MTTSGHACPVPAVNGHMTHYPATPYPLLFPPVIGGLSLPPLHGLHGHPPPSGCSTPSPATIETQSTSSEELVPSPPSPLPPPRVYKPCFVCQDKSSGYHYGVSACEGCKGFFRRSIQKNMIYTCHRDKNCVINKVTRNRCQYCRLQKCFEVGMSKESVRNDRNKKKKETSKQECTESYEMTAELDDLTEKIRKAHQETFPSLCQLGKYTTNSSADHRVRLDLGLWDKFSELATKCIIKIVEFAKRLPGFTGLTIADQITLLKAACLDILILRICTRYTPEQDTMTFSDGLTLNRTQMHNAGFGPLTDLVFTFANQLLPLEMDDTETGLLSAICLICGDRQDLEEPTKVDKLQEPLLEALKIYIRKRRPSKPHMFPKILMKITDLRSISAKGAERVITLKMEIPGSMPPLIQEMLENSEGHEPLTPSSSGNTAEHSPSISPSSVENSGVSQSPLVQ

Take `Cc1cc(O)ccc1Cl`: the call in [1], in assay [2], in assay [3], in [4], in [5] and in assay [6] was inactive. Besides, the outcome in [7], in [8], in [9], in [10], in [11] and in assay [12] was inactive. In addition, the result in assay [13], in [14], in [15], in assay [16], in assay [17] and in assay [18] was inactive.

Take `Cc1ccccc1[N+](=O)[O-]`: the outcome in [1], in assay [2], in assay [3], in [4], in assay [5] and in assay [6] was inactive. Moreover, the result in assay [7], in assay [8], in assay [9], in assay [10], in [11] and in assay [13] was inactive. Besides, the outcome in assay [15] was inactive.

In the case of `Clc1ccc(C(c2ccccc2Cl)C(Cl)(Cl)Cl)cc1` (stereo not drawn), the concentration at half-maximal activity (AC50) is 107 µM (active) and 70.5 µM (active) in [1]; 111 µM (active) in assay [2]; 41.4 µM (active) and 39.6 µM (active) and 21.3 µM (active) in assay [4]; 70.5 µM (active) and 104 µM (active) and 42.3 µM (active) in assay [5]; 20.9 µM (active) in assay [7]; 21.3 µM (active) in [8]. The AC50 in [9] was 21 µM (active); in [10], 20.3 µM (active); in assay [13], 21.7 µM (active); in assay [15], 7.61 µM (active); in assay [17] it was 3.39 µM (active) and 2.82 µM (active) and 3.97 µM (active). Moreover, the outcome in assay [1], in assay [2], in assay [3], in [4], in assay [5] and in assay [6] was inactive. The result in assay [11], in assay [12], in assay [16], in assay [17], in [18] and in assay [19] was inactive.

As for `ClC1=C(Cl)[C@]2(Cl)[C@@H]3[C@@H]4C[C@@H]([C@H]5O[C@@H]45)[C@@H]3[C@@]1(Cl)C2(Cl)Cl`, the compound was classed as inactive in [1], in assay [2], in assay [3], in assay [5], in [6] and in assay [7]. Also, the result in [8], in [9], in [10], in assay [12], in assay [13] and in [14] was inactive. The compound was classed as inactive in [16] and in assay [19]. Moreover, the AC50 in [4] is 112 µM (active); in assay [20], 0.855 µM (active); in assay [15], 14.5 µM (active); in assay [17] it was 2.84 µM (active); in assay [18] it was 2.12 µM (active).

Consider `O=C(NC(=O)c1c(F)cccc1F)Nc1cc(Cl)c(OC(F)(F)C(F)F)c(Cl)c1`, for which the compound was called inactive in assay [1], in assay [2], in assay [3], in assay [4], in assay [5] and in [6]. The result in assay [8], in assay [9], in assay [10], in assay [11], in assay [12] and in assay [13] was inactive. The call in [20], in [15], in assay [16], in assay [17] and in [18] was inactive. The AC50 in assay [7] was 1.03 µM (active).

Turning to `Cc1ccc(O)c(C)c1`, the outcome in [1], in assay [2], in [3], in assay [5], in [6] and in [7] was inactive. Also, the result in assay [8], in [9], in assay [10], in [11], in assay [12] and in assay [13] was inactive. Also, the compound was called inactive in assay [14], in assay [15], in assay [16] and in assay [19]. Also, the AC50 in assay [4] was 7.51 µM (active).
